Assay results from PubChem BioAssay AID652245 (The Scripps Research Institute Molecular Screening Center, 2013).
The whole screen tested about 1,600 compounds, of which about 920 (58%) were called active.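 Rule for the calls: active = inhibition above the primary screen's cutoff, the mean inhibition of all screened compounds plus 3 SD (cut at about 13% in these data); inactive = the rest.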 The set was probably picked from earlier hits. Not all results are given here.

Each molecule was assayed against Galanin receptor type 3 (Homo sapiens) (UniProt O60755) (assay: blockers of human galanin receptor 3 – cell-based, fluorescence, triplicate, confirmation (AID 652245;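 note: 0% = forskolin plus galanin and 100% = forskolin alone with DMSO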)). Details: HEK293 GalR3 CNG cAMP biosensor, membrane potential fluorescence; at 3 µM; hits give high values; challenged with forskolin and galanin at EC90; galR3 fused to GalR1 carboxy tail.
Chain of Galanin receptor type 3 (Homo sapiens) (O60755 1-299 limits assumed): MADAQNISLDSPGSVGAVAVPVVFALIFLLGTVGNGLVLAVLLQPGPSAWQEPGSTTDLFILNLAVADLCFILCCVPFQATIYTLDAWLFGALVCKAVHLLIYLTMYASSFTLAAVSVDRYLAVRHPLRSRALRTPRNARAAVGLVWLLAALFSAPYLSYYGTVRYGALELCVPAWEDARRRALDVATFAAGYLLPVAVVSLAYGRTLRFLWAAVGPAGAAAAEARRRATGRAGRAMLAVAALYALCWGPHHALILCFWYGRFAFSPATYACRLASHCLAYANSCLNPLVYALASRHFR

| SMILES | inhibition |
| --- | --- |
| CC(=O)OC(C)C[N+](C)(C)C (configuration not stated) | 78% (active) |
| CCOc1ccc(C(C)=O)cc1COC(=O)c1cnc(Cl)c(Cl)c1 | 15.3% (active) |
| COc1ccc(-c2csc(-c3cccs3)n2)cc1OC | -4.97% (inactive) |
| Cc1ccc(S(=O)(=O)N2CCN(C(=O)COC(=O)c3c(C)cc(C)cc3C)CC2)c(C)c1 | 3.27% (inactive) |
| COC(=O)c1cccc([N+](=O)[O-])c1CS(=O)(=O)c1ccc(C)cc1 | 4.93% (inactive) |
| CCNC(=S)Nc1ccc(OC(F)(F)F)cc1 | 18.3% (active) |
| O=C(CC(O)(C(F)(F)F)C(F)(F)F)Nc1ccc(Cl)c(Cl)c1 | 81.5% (active) |
| COCCNC(=O)/C(C#N)=C/c1cccc(OCc2ccccc2)c1 | -3.13% (inactive) |
| COc1ccc(C2Nc3ccccc3C(=O)N2c2ccc(Cl)cc2)cc1Cn1cc([N+](=O)[O-])cn1 (configuration not stated) | 36.9% (active) |
| C=CCC1(CC=C)CCCN1C(=O)c1cc(COc2ccc(-n3cncn3)cc2)on1 | 104% (active) |
| Nc1ncnc2c1ncn2C1OC(CO)CC1O (configuration not stated) | 49.1% (active) |
| COc1cc2c(cc1OC)C(c1cccc([N+](=O)[O-])c1)=NCC2 | 17.9% (active) |
| Cn1cnc([N+](=O)[O-])c1Nc1ccccc1O | 10.2% (inactive) |
| OC[C@@H]1CN(Cc2ccc(-c3ccccc3)cc2)C[C@H](n2cnc3c(NC4CCCC4)ncnc32)O1 | 92.5% (active) |
| COc1ccc(NS(=O)(=O)c2ccc(NC(=O)c3ccc(N(C)S(C)(=O)=O)cc3)cc2)cc1 | 106% (active) |
| COC(=O)c1ccc(/C=N/N2C(C)CCCC2C)cc1 (configuration not stated) | 14.9% (active) |
| CSc1nccc(NC(=O)c2ccc(C(C)(C)C)cc2)n1 | 104% (active) |
| O=C(Nc1ccc(CSc2ccccc2)cc1)c1ccc(CN2CCOCC2)cc1 | 113% (active) |
| c1ccc(Cc2ccc(OCCn3ccnc3)cc2)cc1 | 35.9% (active) |
| Nc1nc(NCC(=O)O)nc(N2CCCCCC2)c1[N+](=O)[O-] | 8.6% (inactive) |
| NC(=O)c1ccc(NC(=O)COC(=O)C(Cc2ccccc2)NC(=O)c2ccccc2)cc1 (configuration not stated) | 22.3% (active) |
| CCCCNC(=O)c1ccccc1NC(=O)C1=C(C)OCCS1 | 1.8% (inactive) |
| CSc1nc(N(C)NC(=O)c2cccc(C)c2)c2ccccc2n1 | 6% (inactive) |

| SMILES | inhibition |
| --- | --- |
| Cn1c(CN2CCOCC2)nc2cc(NC(=O)c3ccc(Cl)cc3)ccc21 | 85.6% (active) |
| CCCOc1ccc(Cc2c(Cl)nc(SC)nc2NC)cc1 | 94.2% (active) |
| COc1cc(C(=O)Nn2c(O)c(C3=c4ccccc4=NC3=O)sc2=S)ccc1O | 5.9% (inactive) |
| COc1cc(Cl)c(C)cc1NC(=O)[C@@H]1CCCN1C(=O)c1cccs1 | 17.8% (active) |
| CCN1/C(=C\c2ccc3ccccc3[n+]2CC)Sc2cc(C)ccc21 | 55.5% (active) |
| CCN(CC(=O)NCc1ccc(Cl)cc1)C(=O)CSc1ccccc1 | 56.2% (active) |
| O=C(NC(Nc1nc2ccc([N+](=O)[O-])cc2s1)(C(F)(F)F)C(F)(F)F)c1ccccc1 | 43% (active) |
| c1coc(CNc2ncnc3ccccc23)c1 | 28.1% (active) |
| Cn1nccc1C(=O)NC1CCCc2c1cnn2-c1ccc(F)cc1F (configuration not stated) | 114% (active) |
| Cc1c(Cl)cccc1NC(=O)CSc1ccc(-c2cccnc2)nn1 | -1.99% (inactive) |
| Cc1ccc(F)cc1NC(=O)Cc1nn(C)c(=O)c2ccccc12 | 5.03% (inactive) |
| CNC(=O)NC(=O)CSc1nnc(-c2ccc(F)cc2)n1CC1CCCO1 (configuration not stated) | 22% (active) |
| CCc1ccc(-c2nc(SCC(=O)NC3CCCC3)n[nH]2)cc1 | 3.25% (inactive) |
| Nc1nonc1-n1nnc(C(=O)N/N=C/c2cc(Br)ccc2O)c1CSC1=NCCS1 | 63.2% (active) |
| COc1ccc(OC)c(NC(=O)CSc2nc(N)c(-c3ccccc3)c(=O)[nH]2)c1 | 38% (active) |
| CC(=O)c1c(C)[nH]c(C(=O)COC(=O)c2cccc(S(=O)(=O)N(C)c3ccccc3)c2)c1C | 82.3% (active) |
| Cc1c(C=O)c2ccccc2n1CC(=O)O | -2.92% (inactive) |
| O=C(/C=C/c1c(F)cccc1Cl)Nc1nn[nH]n1 | 5.44% (inactive) |
| COc1ccc(N(C(=O)CNC(=O)c2ccco2)C(C(=O)NCC2CCCO2)c2ccccc2)cc1Cl (configuration not stated) | 0.26% (inactive) |
| CC1(C)CC(N2CCN(C(c3ccccc3)c3ccccc3)CC2)=CC(=[N+]2CCCCC2)C1 | 45% (active) |
| COc1ccc(-c2[nH]nc3c2C(c2ccncc2)C(C#N)=C(N)O3)cc1 (configuration not stated) | 7.93% (inactive) |
| CCOc1ccc(Br)cc1CSC(=N)N | 56.7% (active) |
| O=C(CC1C(=O)NCCN1CC(c1ccccc1)c1ccccc1)NCCc1cn[nH]c1 (configuration not stated) | -1.25% (inactive) |

| SMILES | inhibition |
| --- | --- |
| C[C@@]12C(=O)N(c3cccc(Br)c3)C(=O)N1[C@H](c1ccc(Cl)cc1)[C@@H]1C(=O)N(C3CCCCC3)C(=O)[C@@H]12 | -8.96% (inactive) |
| COCCN1Cc2cccc(C(=O)Nc3ccccc3OC)c2C1=O | 32.4% (active) |
| CCn1c(-c2cc(OC)ccc2OC)csc1=Nc1c(C)n(C)n(-c2ccccc2)c1=O | 2.25% (inactive) |
| CC(C)(CNC(=O)c1ccc(Cl)c(S(=O)(=O)N2CCc3ccccc3C2)c1)N1CCOCC1 | 111% (active) |
| COc1ccc(CCNc2nc3ccc(C)cc3n3cnnc23)cc1OC | 12.1% (inactive) |
| CCOC(=O)c1c(NC(=O)CSc2nccc(=O)[nH]2)sc(C)c1C | -4.89% (inactive) |
| CCOC(=O)c1cc2n(c1C)-c1ccccc1C2=O | 3.19% (inactive) |
| CC(=O)N1CCCc2cc(S(=O)(=O)N3CCCC(C(=O)N4CCN(c5cccc(Cl)c5)CC4)C3)ccc21 (configuration not stated) | 92.5% (active) |
| COc1ccc(C2CC(=O)Nc3sc(=N)c4c(N)c(C#N)c(N)nc4c32)cc1OC (configuration not stated) | 69.2% (active) |
| Cn1c(N)c(C(=O)COC(=O)c2cnc(Cl)c(Cl)c2)c(=O)n(C)c1=O | 15.8% (active) |
| CCCn1nc(C(=O)NNC(=O)CSCC(=O)Nc2cc(C)on2)c2ccccc2c1=O | 3.6% (inactive) |
| CC(C)[C@@H](C(=O)OCC(=O)c1ccc2c(c1)NC(=O)CO2)N1C(=O)c2ccccc2C1=O | 8.91% (inactive) |
| CSc1nc(N)c(C#N)c(-c2ccccc2Cl)c1C#N | 84.8% (active) |
| COc1cc(NC(=O)c2cc([N+](=O)[O-])ccc2Br)ccc1NC(=O)c1ccco1 | 27.5% (active) |
| CCOc1cc(C(=O)N2CCc3cc(OC)c(OC)cc3C2)ccc1OC(F)F | 6.34% (inactive) |
| C#Cc1ccc(NC(=O)C2(C)CCN2C(=O)Cc2ccc(-c3ccccc3)cc2)cc1 (configuration not stated) | 90.1% (active) |
| O=C(Nc1ccccc1Cl)/C(Cl)=C(\Cl)S(=O)c1ccccc1 (configuration not stated) | 21.5% (active) |
| CC(CCc1ccccc1)NCC(O)c1cccc([N+](=O)[O-])c1 (configuration not stated) | 22.3% (active) |
| Cc1nc2ccccc2cc1OCc1ccc(F)cc1 | 83.8% (active) |
| COc1ccc(C(=O)COC(=O)COc2ccc(C)c(C)c2)cc1 | -0.4% (inactive) |
| CN(Cc1cccnc1)C(=O)c1cc(COc2ccc3ncccc3c2)on1 | 103% (active) |
